We go through 28 compounds from the supplement of paper PMC10811239.

Assay [1] has as its system LEGO organoid PTCC (PTEN-/-; TP53-/-; CDKN2A-/-; CDKN2B-/-). The assay is described as follows: bioluminescence (viable cell) signal fold change after vs before treatment, normalised to DMSO (ratio); higher = more tumour cell growth / less inhibition. As to conditions: 10 µM; treatment time 6 days. The method, then:
(§1)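 Luc2-labelled iPSC-derived glioblastoma-like organoids (LEGOs, genotypes PT = PTEN-/-;TP53-/-, PTCC = plus CDKN2A/B-/-, PTN = plus NF1-/-) were treated with 10 uM drug for 6 days (applied every other day) at 37 C. Bioluminescence imaging was done before treatment and 2 days after the last dose. BLI signals were normalised to the DMSO control on the same day and then to the pre-treatment signal (N=3).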

The test system of assay [2] is LEGO organoid PTN (PTEN-/-; TP53-/-; NF1-/-). The assay is described as above. As to conditions: 10 µM; treatment time 6 days. The method, then: as §1

On to `O=C1[N-]C(=O)C(c2ccccc2)(c2ccccc2)N1.[Na+]` [Phenytoin sodium], for which the bioluminescence in assay [1] was 1.45; in assay [2], 0.866.
In the same order, the values of `CC1COc2c(N3CCN(C)CC3)c(F)cc3c(=O)c(C(=O)O)cn1c23` (stereo unspecified) [Ofloxacin] are 2.88 and 1.19.
In the same order, the values of `CC(=O)NCCCS(=O)(=O)[O-].CC(=O)NCCCS(=O)(=O)[O-].[Ca+2]` [Acamprosate calcium] are 0.374 and 1.11.
The corresponding values for `CN1[C@@H]2CCC[C@H]1C[C@@H](NC(=O)c1nn(C)c3ccccc13)C2.Cl` [Granisetron hydrochloride] are 0.701 and 1.92.
Regarding `O=C(O)Cc1ccccc1Nc1c(Cl)cccc1Cl` [Diclofenac], the bioluminescence in assay [1] and in assay [2] was 1.13 throughout.
As for `C[C@H](Cn1cnc2c(N)ncnc21)OCP(=O)(O)O` [Tenofovir], the bioluminescence is 3.69 in assay [1] and 1.12 in assay [2].
The corresponding values for `Cl.OC[C@H]1NC[C@H](O)[C@@H](O)[C@H]1O` [Migalastat hydrochloride] are 0.51 and 0.719.
The corresponding values for `CCc1cc(C(N)=S)ccn1` [Ethinamide] are 0.707 and 1.99.
In the same order, the values of `CCC(=O)NCC[C@@H]1CCc2ccc3c(c21)CCO3` [Ramelteon] are 1.56 and 2.06.
For the compound `Cl.O=c1n(CCCN2CCN(c3cccc(Cl)c3)CC2)nc2ccccn12` [Trazodone hydrochloride], the figures for the bioluminescence in assay [1] and in assay [2] were 2.62 and 0.985, respectively.
In the same order, the values of `Nc1cccc2c1CN(C1CCC(=O)NC1=O)C2=O` (stereo unspecified) [Lenalidomide] are 4.82 and 3.63.
The corresponding values for `CN(C/C=C/c1ccccc1)Cc1cccc2ccccc12.Cl` [Naftifine hydrochloride] are 1.3 and 0.535.
The corresponding values for `COc1ccc(CNc2nc(N3CCC[C@H]3CO)ncc2C(=O)NCc2ncccn2)cc1Cl` [Avanafil] are 0.873 and 1.11.
As for `C[C@@H]1C[C@H]2[C@@H]3CCC4=CC(=O)C=C[C@]4(C)[C@@]3(F)[C@@H](O)C[C@]2(C)[C@@]1(O)C(=O)CO` [Dexamethasone], the bioluminescence worked out at 1.28 in assay [1] and 1.71 in assay [2].
For the compound `Nc1nnc(-c2cccc(Cl)c2Cl)c(N)n1` [Lamotrigine], the figures for the bioluminescence in assay [1] and in assay [2] were 2.24 and 0.446, respectively.
On to `CO/N=C(\C(=O)N[C@@H]1C(=O)N2C(C(=O)[O-])=C(C[N+]3(C)CCCC3)CS[C@H]12)c1csc(N)n1.Cl.Cl.O` [Cefepime Dihydrochloride Monohydrate], for which the values for the bioluminescence in assay [1] and in assay [2] were 0.833 and 1.59, respectively.
In the same order, the values of `C/C(O)=C(\C#N)C(=O)Nc1ccc(C(F)(F)F)cc1` [Teriflunomide] are 0.469 and 2.32.
In the same order, the values of `CC(C)CN(C[C@@H](O)[C@H](Cc1ccccc1)NC(=O)O[C@H]1CCOC1)S(=O)(=O)c1ccc(N)cc1` [Amprenavir] are 0.498 and 0.695.
The corresponding values for `CCOC(=O)C1=C(C)NC(C)=C(C(=O)OC)C1c1cccc(Cl)c1Cl` (stereo unspecified) [Felodipine] are 1.16 and 1.04.
As for `C[C@@H](Oc1cc(-c2cnn(C3CCNCC3)c2)cnc1N)c1c(Cl)ccc(F)c1Cl` [Crizotinib], the bioluminescence in assay [1] worked out at 0.43; in assay [2], 0.303.
`COc1ccccc1Oc1c(NS(=O)(=O)c2ccc(C(C)(C)C)cc2)nc(-c2ncccn2)nc1OCCO` [Bosentan]: the bioluminescence in assay [1] was found to be 1.68; in assay [2] it was 1.28.
In the same order, the values of `CN1C(C(=O)Nc2ccccn2)=C(O)c2ccccc2S1(=O)=O` [Piroxicam] are 1.65 and 1.14.
Take `COC(=O)C1=C(C)NC(C)=C(C(=O)OCCN(C)Cc2ccccc2)C1c1cccc([N+](=O)[O-])c1.Cl` (stereo unspecified) [Nicardipine hydrochloride]: the figures for the bioluminescence in assay [1] and in assay [2] were 1.19 and 1.14, respectively.
In the same order, the values of `Cc1ccc(C(=O)c2cc(O)c(O)c([N+](=O)[O-])c2)cc1` [Tolcapone] are 2.93 and 1.31.
The corresponding values for `Nc1nc(=O)c2c(CCc3ccc(C(=O)N[C@@H](CCC(=O)[O-])C(=O)[O-])cc3)c[nH]c2[nH]1.Nc1nc(=O)c2c(CCc3ccc(C(=O)N[C@@H](CCC(=O)[O-])C(=O)[O-])cc3)c[nH]c2[nH]1.O.O.O.O.O.[Na+].[Na+].[Na+].[Na+]` [Pemetrexed Disodium Hydrate] are 0.95 and 1.05.
As for `C[C@]12C=CC(=O)C=C1CC[C@@H]1[C@@H]2C(=O)C[C@@]2(C)[C@H]1CC[C@]2(O)C(=O)CO` [Prednisone], the bioluminescence in assay [1] came out at 0.989; in assay [2], 1.29.
The corresponding values for `CC(CN(C)C)CN1c2ccccc2CCc2ccccc21.O=C(O)/C=C\C(=O)O` (stereo unspecified) [Trimipramine maleate] are 0.61 and 1.58.
The corresponding values for `CS(=O)(=O)c1ccc(C2=C(c3ccccc3)C(=O)OC2)cc1` [Rofecoxib] are 0.638 and 2.18.
